# The entries come from a sample that favours hits as a whole.
# FXIIa single: inhibitors of human coagulation factor XIIa. P00748. purified human FXIIa, AMC substrate fluorescence, 2 h. inhibition, % at 10 µM. actives 0.2% (n = 33,000). AID 701; in the data active = inhibition above about 30%;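 also: 0% = enzyme with vehicle only and 100% = no enzyme blank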
# Target sequence (P00748 20-372 limits assumed): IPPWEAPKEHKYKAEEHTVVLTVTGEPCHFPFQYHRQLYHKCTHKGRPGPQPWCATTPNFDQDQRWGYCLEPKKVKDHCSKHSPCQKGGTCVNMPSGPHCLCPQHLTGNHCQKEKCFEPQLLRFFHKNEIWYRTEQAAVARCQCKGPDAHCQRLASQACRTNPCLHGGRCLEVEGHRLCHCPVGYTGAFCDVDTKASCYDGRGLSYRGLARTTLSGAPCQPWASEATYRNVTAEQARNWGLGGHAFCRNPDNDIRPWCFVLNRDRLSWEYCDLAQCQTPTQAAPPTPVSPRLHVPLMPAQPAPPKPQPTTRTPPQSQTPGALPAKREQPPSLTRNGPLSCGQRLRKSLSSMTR
# Target sequence (P00748 373-615 limits assumed): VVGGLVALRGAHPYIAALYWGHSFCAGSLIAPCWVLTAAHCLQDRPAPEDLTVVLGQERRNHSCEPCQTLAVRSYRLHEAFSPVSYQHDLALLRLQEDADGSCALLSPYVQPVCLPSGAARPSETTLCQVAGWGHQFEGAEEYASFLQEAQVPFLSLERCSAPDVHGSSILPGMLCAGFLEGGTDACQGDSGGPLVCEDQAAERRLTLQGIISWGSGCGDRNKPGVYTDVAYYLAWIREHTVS
# FXIa inh: blocks human coagulation factor XIa activity. P03951. purified human FXIa, fluorogenic AMC substrate cleavage. inhibition, % at 10 µM. actives 0.3% (n = 33,000);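 active = inhibition above 40% in the primary screen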;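 also: 0% = enzyme without compound and 100% = blank wells lacking enzyme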
# Active calls of the source: *; x = not tested or not shown.
SMILES,FXIIa single,FXIa inh
CC1CCc2c(C(=O)Oc3cccc(-n4cnnn4)c3)csc2C1 (stereo not drawn),9,0
Cc1nn2c(c1-c1ccc(Cl)cc1)N=C(c1ccco1)CC2c1ccccc1 (stereo not drawn),1,3
O=C(c1cccs1)N1CCN(S(=O)(=O)Cc2ccccc2)CC1,8,-1
COCCN=C1Sc2nc3c(C)cccc3cc2CN1Cc1ccco1,4,43*
CCOC(=O)CCC(=O)N1CCOCCOCCN(C(=O)CCC(=O)OCC)CCOCCOCC1,-16,14
CCOC(=O)C1=C(C)NC2=C(C(=O)CC(C)(C)C2)C1c1coc2ccccc2c1=O (stereo not drawn),5,7
COc1ccc(C2(C(=O)NC3CCCCC3)CCOCC2)cc1OC,-4,-5
O=C(Oc1ccc(Cl)c2cccnc12)c1ccco1,37*,7
FC(F)(F)c1cnc(Oc2ccc(-c3nnco3)cc2)c(Cl)c1,31*,-1
CCCC1CCc2c(sc(N)c2C(N)=O)C1 (stereo not drawn),7,52*
CC(=O)Oc1cc2oc(=O)cc(C)c2cc1OC(C)=O,-1,0
N#Cc1cc2c(nc1SCC(=O)Nc1sc3c(c1C#N)CCC3)CCCCCC2,7,-5
Cc1ccc(-c2n[nH]c(=O)c3ccccc23)cc1S(=O)(=O)N(C)CCO,-13,18
Cc1cc(-c2cc(-c3ccc(Cl)cc3)nc(N)c2C#N)co1,-3,-7
O=C(NCc1ccccn1)c1cn(CCc2ccccc2)nn1,31*,3
CC(=O)c1ccc(NC(=O)Nc2ccccc2)cc1,9,-10
O=C(c1cn(-c2ccccc2)nc1-c1ccncc1)n1nnc2ccccc21,89*,96*
CCn1c(SCc2cccc(C)c2)nnc1-c1ccc(C)cc1,9,7
Cc1ccc(-c2cc(-c3ccccc3)c3c(N)c(S(C)(=O)=O)sc3n2)cc1,51*,-5
Cc1c(F)cccc1NC(=O)CSCC(=O)Nc1ccccc1,-2,-5
COc1ccc(S(=O)(=O)N2CCC(C(=O)N3CCc4ccccc4C3)CC2)cc1Cl,7,61*
CC1(C)c2ssc(=S)c2-c2ccccc2N1C(=O)c1ccco1,34*,4
Cc1cc(=O)[nH]c2c1c(C)nn2C1CCOC(C)(C)C1 (stereo not drawn),8,-13
Cc1ccc(NC(=O)CCn2cccc2)cc1C,6,-5
Cc1cc(OC(=O)c2ccco2)c2c(C)cc(=O)oc2c1,31*,44*
SMILES,FXIIa single,FXIa inh
Nc1ccc(C(=O)OCc2nc3c(ccc4ccccc43)[nH]2)cc1,6,-8
CCOC(=O)Cn1c(=O)c2c(nc(Br)n2Cc2ccccc2Cl)n(C)c1=O,3,-5
CCOC(=O)C1CCCN(C(=O)c2sc3nc(-c4ccc(OC)cc4)cn3c2C)C1 (stereo not drawn),5,10
CN(CCOc1ccccc1)c1ccc(S(=O)(=O)N2CCCCC2)cn1,11,41*
CCOC(=O)c1c(NS(C)(=O)=O)sc2c1CCC(C)C2 (stereo not drawn),7,-5
CC(C)(C)Nc1nc(NC(C)(C)C)nc(-n2ccnc2)n1,2,-2
CCn1c(SCC(=O)c2[nH]c(C)c(C(C)=O)c2C)nnc1-c1ccccc1,-10,41*
CC(C)(C)C(=O)CC1(O)C(=O)N(Cc2ccccc2)c2ccccc21 (stereo not drawn),3,5
CC1CCCC(NC(=O)CSc2nnnn2C)C1C (stereo not drawn),6,-2
O=C(CCCN1C(=O)c2ccccc2C1=O)NCC1CCCO1 (stereo not drawn),-11,44*
c1ccc2c(c1)ccc1nnc(SCc3ccc4c(c3)OCO4)n12,1,1
O=S(=O)(Cc1ccccc1)N1CCC(c2nc(-c3cccs3)no2)CC1,-10,46*
Cc1cc(C)c2c(N)c(S(=O)(=O)Cc3ccccc3)sc2n1,5,8
CCCC(=O)N(CCN(C(=O)CCC)c1ccccc1)c1ccccc1,4,-1
CCOc1cc(S(=O)(=O)NCc2ccccc2)c(OCC)cc1-n1cnnn1,5,-2
CCOC(=O)c1ccc(CC2S/C(=C(\C#N)C(C)=O)NC2=O)cc1 (stereo not drawn),13,3
CC(=O)Oc1cc(OC(C)=O)c2c(C)cc(=O)oc2c1,-1,-4
Cc1ccc2cc3c(nc2c1)N(Cc1ccco1)CC3,2,-5
O=C(O)c1ccc(NC(CSCc2cccc(F)c2)C(=O)O)c([N+](=O)[O-])c1 (stereo not drawn),10,4
C=CCn1c(SC(C)CC)nc(O)cc1=O (stereo not drawn),7,-1
COc1ccc(S(=O)(=O)N2CCC(C(=O)NC3CC3)CC2)cc1Cl,-1,-1
CCOc1cccc2cc(C(N)=O)c(=NCc3ccccc3)oc12,-8,52*
CN(C)S(=O)(=O)c1ccc(S(=O)(=O)N2CCCC2)cc1,5,6
CCNC(=O)CSc1nc2ccccc2c(=O)n1-c1cc(OC)ccc1OC,4,-4
O=C(O)CCCC(=O)NS(=O)(=O)c1ccc(Cl)cc1,14,-1
SMILES,FXIIa single,FXIa inh
Cc1ccc2c(c1)-c1c(ssc1=S)C(C)(C)N2C(=O)c1ccco1,8,7
CCOc1cc(NS(=O)(=O)c2ccccc2)c(OCC)cc1NC(=O)c1ccco1,9,1
COc1ccc(-c2nc(N)n(C(C)=O)n2)cc1,27,-2
CCOC(=O)C1=C(C)C(c2ccccc2O)NC(=O)N1 (stereo not drawn),-13,29
COc1ccc(OCC(=O)Nc2cc(-c3nn(C)c(=O)c4ccccc34)ccc2OC)cc1,11,42*
CN(C)CCNCc1ccc(OC2CCCC2)cc1,5,0
COc1ccc(Cn2nnnc2C(c2ccccc2Cl)N2CCC(C(N)=O)CC2)cc1 (stereo not drawn),2,45*
CCOC(=O)N1CCC(Nc2c(NCCN3CCN(c4ccccc4F)CC3)c(=O)c2=O)CC1,5,2
O=S(=O)(Nc1ccc(S(=O)(=O)Nc2cccc3ccccc23)cc1)c1ccccc1,6,-4
CCc1ccc(C(C(=O)NC2CCCCC2)N(C(=O)CNC(=O)c2ccco2)c2cccnc2)cc1 (stereo not drawn),4,2
Cn1c(N)c(C(=O)COC(=O)C2CCCCC2)c(=O)n(C)c1=O,7,-14
COc1ccc(C(=O)N(Cc2ccccc2)Cc2cc3cc4c(cc3[nH]c2=O)OCCO4)cc1,2,-10
Cc1ccc(N2C(=O)CSC2c2ccccn2)cc1Cl (stereo not drawn),5,-6
O=C(NC(C(=O)c1ccccc1)n1c(=O)cc[nH]c1=S)c1ccccc1 (stereo not drawn),4,48*
COc1ccc(Cn2c(C)c(C)c(C#N)c2NC(=O)Nc2ccc(Cl)cc2)cc1,4,4
CC(=O)N[C@H]1C[C@@H]1c1ccccc1,6,3
CN(CC(CC(=O)Nc1nncs1)c1ccccc1)S(=O)(=O)c1ccc(Br)cc1 (stereo not drawn),-29,-9
Clc1ccccc1C(c1nnnn1Cc1ccco1)N1CCN(Cc2ccco2)CC1 (stereo not drawn),4,-2
O=C(O)c1cn(-c2ccccc2)nc1-c1cccnc1,-1,2
CCN=C1SC(C(=O)Nc2ccccc2)CC(=O)N1CC (stereo not drawn),-2,-6
O=S(=O)(Nc1cccc2nsnc12)c1ccccc1,8,48*
Cc1cc(=O)[nH]c(-n2[nH]c(C)cc2=O)n1,3,48*
Cc1cnnn1-c1ccc(C(=O)CCl)cc1,6,8
O=S(=O)(NCCn1ccc2ccccc21)c1ccccc1,5,4

# Assay outcomes (PubChem BioAssay)
